# According to PubChem BioAssay AID1159580 (chemical genetic matrix, 2015):
# Among all 5,500 compounds or so, about 2,000 (36%) were called active. Roughly 18% stayed inconclusive and do not appear here. The list shows a part of the results. A number with no mark means an inactive call. Cut-off read from the data, not from the text of the source: active = normalized growth mostly below about 0.91 (no sharp cut-off); inconclusive = no clear call, values can overlap the other calls; inactive = mostly above about 0.92.
# Experiment: chemical genetic growth profiling, strain panel (AID 1159580);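 note: tested at 20 µM; growth read once vehicle control cultures reached saturation at 30 °C; 1 = growth at the plate median or of vehicle wells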
# Conditions: growth OD
smiles,measurement,setting,value
C[C@H](CCC(=O)O)[C@H]1CCC2C3C(CC[C@@]21C)[C@@]1(C)CC[C@@H](O)C[C@H]1C[C@@H]3O (stereo partly specified),normalized growth,"S. cerevisiae deletion strains, locus YKL009W, strain mrt4, stronger effect = lower value",0.807 (active)
same,normalized growth,"S. cerevisiae deletion strains, locus YKL068W, stronger effect = lower value",0.989
same,normalized growth,"S. cerevisiae deletion strains, locus YKL085W, strain MDH1 (second series), stronger effect = lower value",0.953
same,normalized growth,"S. cerevisiae deletion strains, locus YKL085W, strain MDH1, stronger effect = lower value",0.953
same,normalized growth,"S. cerevisiae deletion strains, locus YKL160W, strain elf1, stronger effect = lower value",0.977
same,normalized growth,"S. cerevisiae deletion strains, locus YKL190W, strain CNB1, stronger effect = lower value",0.99
same,normalized growth,"S. cerevisiae deletion strains, locus YKR001C, strain vps1, stronger effect = lower value",0.963
same,normalized growth,"S. cerevisiae deletion strains, locus YKR026C, strain gcn3, stronger effect = lower value",0.997
same,normalized growth,"S. cerevisiae deletion strains, locus YKR091W, strain srl3, stronger effect = lower value",0.99
same,normalized growth,"S. cerevisiae deletion strains, locus YLL001W, strain dnm1, stronger effect = lower value",0.953
same,normalized growth,"S. cerevisiae deletion strains, locus YLL026W, stronger effect = lower value",0.987
same,normalized growth,"S. cerevisiae deletion strains, locus YLL041C, strain sdh2, stronger effect = lower value",1
same,normalized growth,"S. cerevisiae deletion strains, locus YLR027C, strain aat2, stronger effect = lower value",0.983
same,normalized growth,"S. cerevisiae deletion strains, locus YLR039C, strain RIC1, stronger effect = lower value",0.828
same,normalized growth,"S. cerevisiae deletion strains, locus YLR058C, strain SHM2, stronger effect = lower value",0.984
same,normalized growth,"S. cerevisiae deletion strains, locus YLR102C, strain apc9, stronger effect = lower value",0.972
same,normalized growth,"S. cerevisiae deletion strains, locus YLR113W, strain HOG1, stronger effect = lower value",0.937
same,normalized growth,"S. cerevisiae deletion strains, locus YLR221C, strain rsa3, stronger effect = lower value",1.05
same,normalized growth,"S. cerevisiae deletion strains, locus YLR258W, strain gsy2, stronger effect = lower value",1.02
same,normalized growth,"S. cerevisiae deletion strains, locus YLR262C, strain YPT6 (second series), stronger effect = lower value",0.795 (active)
same,normalized growth,"S. cerevisiae deletion strains, locus YLR262C, strain YPT6, stronger effect = lower value",0.776
same,normalized growth,"S. cerevisiae deletion strains, locus YLR268W, strain sec22, stronger effect = lower value",0.929
same,normalized growth,"S. cerevisiae deletion strains, locus YLR320W, strain mms22, stronger effect = lower value",1.03
same,normalized growth,"S. cerevisiae deletion strains, locus YLR330W, strain CHS5, stronger effect = lower value",0.996
same,normalized growth,"S. cerevisiae deletion strains, locus YLR342W, strain FKS1 (second series), stronger effect = lower value",0.965
same,normalized growth,"S. cerevisiae deletion strains, locus YLR342W, strain FKS1, stronger effect = lower value",0.946
same,normalized growth,"S. cerevisiae deletion strains, locus YLR357W, strain rsc2, stronger effect = lower value",1.06
same,normalized growth,"S. cerevisiae deletion strains, locus YLR370C, strain arc18, stronger effect = lower value",0.964
same,normalized growth,"S. cerevisiae deletion strains, locus YLR371W, strain rom2, stronger effect = lower value",0.987
same,normalized growth,"S. cerevisiae deletion strains, locus YLR384C, strain iki3, stronger effect = lower value",0.967
same,normalized growth,"S. cerevisiae deletion strains, locus YLR418C, strain cdc73, stronger effect = lower value",0.965
same,normalized growth,"S. cerevisiae deletion strains, locus YML016C, strain PPZ1, stronger effect = lower value",0.978
same,normalized growth,"S. cerevisiae deletion strains, locus YML032C, strain rad52, stronger effect = lower value",0.95
same,normalized growth,"S. cerevisiae deletion strains, locus YML120C, strain ndi1, stronger effect = lower value",0.962
same,normalized growth,"S. cerevisiae deletion strains, locus YML124C, strain tub3, stronger effect = lower value",0.986
same,normalized growth,"S. cerevisiae deletion strains, locus YMR058W, strain fet3, stronger effect = lower value",0.997
same,normalized growth,"S. cerevisiae deletion strains, locus YMR078C, strain ctf18, stronger effect = lower value",0.972
same,normalized growth,"S. cerevisiae deletion strains, locus YMR125W, strain sto1, stronger effect = lower value",1.03
same,normalized growth,"S. cerevisiae deletion strains, locus YMR129W, stronger effect = lower value",0.988
same,normalized growth,"S. cerevisiae deletion strains, locus YMR205C, strain PFK2, stronger effect = lower value",0.985
same,normalized growth,"S. cerevisiae deletion strains, locus YMR223W, strain ubp8, stronger effect = lower value",1
same,normalized growth,"S. cerevisiae deletion strains, locus YMR231W, strain pep5, stronger effect = lower value",0.959
same,normalized growth,"S. cerevisiae deletion strains, locus YMR263W, strain SAP30, stronger effect = lower value",1
same,normalized growth,"S. cerevisiae deletion strains, locus YMR307W, strain GAS1, stronger effect = lower value",0.88
same,normalized growth,"S. cerevisiae deletion strains, locus YNL067W, strain RPL9B, stronger effect = lower value",0.972
same,normalized growth,"S. cerevisiae deletion strains, locus YNL071W, strain lat1, stronger effect = lower value",1.01
same,normalized growth,"S. cerevisiae deletion strains, locus YNL128W, strain TEP1, stronger effect = lower value",0.99
same,normalized growth,"S. cerevisiae deletion strains, locus YNL153C, strain GIM3, stronger effect = lower value",1
same,normalized growth,"S. cerevisiae deletion strains, locus YNL183C, strain NPR1, stronger effect = lower value",0.921
same,normalized growth,"S. cerevisiae deletion strains, locus YNL209W, strain ssb2, stronger effect = lower value",1.01
same,normalized growth,"S. cerevisiae deletion strains, locus YNL233W, strain BNI4, stronger effect = lower value",1.02
same,normalized growth,"S. cerevisiae deletion strains, locus YNL248C, strain rpa49, stronger effect = lower value",1.02
same,normalized growth,"S. cerevisiae deletion strains, locus YNL250W, strain rad50, stronger effect = lower value",0.978
same,normalized growth,"S. cerevisiae deletion strains, locus YNL271C, strain bni1, stronger effect = lower value",0.956
same,normalized growth,"S. cerevisiae deletion strains, locus YNL298W, strain CLA4, stronger effect = lower value",0.937
same,normalized growth,"S. cerevisiae deletion strains, locus YNL307C, strain MCK1, stronger effect = lower value",0.979
same,normalized growth,"S. cerevisiae deletion strains, locus YNL322C, strain KRE1 (second series), stronger effect = lower value",0.981
same,normalized growth,"S. cerevisiae deletion strains, locus YNL322C, strain KRE1, stronger effect = lower value",0.993
same,normalized growth,"S. cerevisiae deletion strains, locus YNR049C, strain mso1, stronger effect = lower value",0.993
same,normalized growth,"S. cerevisiae deletion strains, locus YNR052C, strain pop2, stronger effect = lower value",0.971
same,normalized growth,"S. cerevisiae deletion strains, locus YOL006C, strain TOP1, stronger effect = lower value",0.931
same,normalized growth,"S. cerevisiae deletion strains, locus YOL012C, strain htz1",0.86
same,normalized growth,"S. cerevisiae deletion strains, locus YOL147C, strain pex11, stronger effect = lower value",0.983
same,normalized growth,"S. cerevisiae deletion strains, locus YOR001W, strain rrp6, stronger effect = lower value",0.947
same,normalized growth,"S. cerevisiae deletion strains, locus YOR061W, strain CKA2, stronger effect = lower value",0.977
same,normalized growth,"S. cerevisiae deletion strains, locus YOR069W, strain VPS5, stronger effect = lower value",0.989
same,normalized growth,"S. cerevisiae deletion strains, locus YOR070C, strain gyp1, stronger effect = lower value",1
same,normalized growth,"S. cerevisiae deletion strains, locus YOR080W, strain dia2, stronger effect = lower value",0.972
same,normalized growth,"S. cerevisiae deletion strains, locus YOR083W, strain WHI5, stronger effect = lower value",0.969
same,normalized growth,"S. cerevisiae deletion strains, locus YOR106W, strain vam3, stronger effect = lower value",0.951
same,normalized growth,"S. cerevisiae deletion strains, locus YOR136W, strain idh2, stronger effect = lower value",1
same,normalized growth,"S. cerevisiae deletion strains, locus YOR144C, strain elg1, stronger effect = lower value",0.984
same,normalized growth,"S. cerevisiae deletion strains, locus YOR184W, strain ser1, stronger effect = lower value",0.921
same,normalized growth,"S. cerevisiae deletion strains, locus YOR231W, strain MKK1, stronger effect = lower value",0.952
same,normalized growth,"S. cerevisiae deletion strains, locus YOR265W, strain rbl2, stronger effect = lower value",0.99
same,normalized growth,"S. cerevisiae deletion strains, locus YOR270C, strain vph1, stronger effect = lower value",0.945
same,normalized growth,"S. cerevisiae deletion strains, locus YOR290C, strain snf2, stronger effect = lower value",1.03
same,normalized growth,"S. cerevisiae deletion strains, locus YOR316C, strain cot1, stronger effect = lower value",0.982
same,normalized growth,"S. cerevisiae deletion strains, locus YPL051W, strain arl3, stronger effect = lower value",1
same,normalized growth,"S. cerevisiae deletion strains, locus YPL055C, strain LGE1, stronger effect = lower value",1.01
same,normalized growth,"S. cerevisiae deletion strains, locus YPL078C, strain atp4, stronger effect = lower value",0.931
same,normalized growth,"S. cerevisiae deletion strains, locus YPL106C, strain sse1, stronger effect = lower value",0.993
same,normalized growth,"S. cerevisiae deletion strains, locus YPL240C, strain hsp82, stronger effect = lower value",1.01
same,normalized growth,"S. cerevisiae deletion strains, locus YPL241C, strain CIN2, stronger effect = lower value",0.993
same,normalized growth,"S. cerevisiae deletion strains, locus YPL256C, strain CLN2, stronger effect = lower value",0.936
same,normalized growth,"S. cerevisiae deletion strains, locus YPR119W, strain clb2, stronger effect = lower value",0.977
same,normalized growth,"S. cerevisiae deletion strains, locus YPR141C, strain kar3, stronger effect = lower value",0.97
same,normalized growth,"S. cerevisiae deletion strains, locus YPR163C, strain tif3, stronger effect = lower value",0.981
same,normalized growth,"S. cerevisiae deletion strains, locus YPR167C, strain met16, stronger effect = lower value",0.987
same,normalized growth,"S. cerevisiae deletion strains, strain wtn01, stronger effect = lower value",0.971
same,normalized growth,"S. cerevisiae strains, strain wild type, stronger effect = lower value",0.994
